# MITF inh: human MITF inhibition, primary screen; inhibition, % at 2.6 µM; 650,000 compounds, 0.91% hits; O75030; AlphaScreen MITF homodimerization, bead proximity signal; in the data active = inhibition above about 50%
# Target sequence (O75030 whole entry, looked up): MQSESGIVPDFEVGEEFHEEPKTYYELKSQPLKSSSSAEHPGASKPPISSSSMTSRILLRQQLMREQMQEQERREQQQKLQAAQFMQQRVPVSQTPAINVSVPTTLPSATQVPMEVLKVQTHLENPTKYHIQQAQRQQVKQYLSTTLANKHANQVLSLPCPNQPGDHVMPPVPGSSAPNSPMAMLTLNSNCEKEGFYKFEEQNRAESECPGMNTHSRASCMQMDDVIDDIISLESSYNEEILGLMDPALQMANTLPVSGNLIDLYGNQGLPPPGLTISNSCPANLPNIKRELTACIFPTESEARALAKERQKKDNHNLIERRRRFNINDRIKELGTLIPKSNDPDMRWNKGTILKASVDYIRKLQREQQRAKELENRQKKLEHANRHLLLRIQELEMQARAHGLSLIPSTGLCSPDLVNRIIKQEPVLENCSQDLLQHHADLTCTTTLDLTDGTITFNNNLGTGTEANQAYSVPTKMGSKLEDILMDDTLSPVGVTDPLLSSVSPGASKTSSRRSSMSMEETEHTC
# FBW7 act: activators of human E3 ligase FBW7 | Q969H0 | AlphaScreen FBW7–phospho-cyclin E peptide binding, activator screen | normalized activity (activation), % at 26.1 µM | 650,000 compounds, 0.13% hits | AID 1259310; in the data active = normalized activity above about 1.9%;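 note: purified mutant Fbw7 with reduced substrate affinity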
# GPR151 activ: activates the human receptor GPR151; Q8TDV0; PathHunter beta-arrestin GPR151 cells, luminescence; activation, % at 11.2 µM; 650,000 compounds, 1% hits; in the data active = activation above about 4.9%
# TEAD-YAP block: TEAD-YAP interaction inhibition; HEK-TIYL cells, TEAD-Gal4/YAP UAS-luciferase luminescence; inhibition, % at 9.12 µM; 640,000 compounds, 1.4% hits; AID 1259422; in the data active = inhibition above about 32%
# GPR151 conf act: human GPR151 activation, confirmation screen | GPR151 PathHunter beta-arrestin cells, luminescence, 90 min; % of EA-reagent control over plate median | shares compounds with GPR151 activ | 6,700 tested, under 10 active | activation, % at 11.2 µM;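 active = mean percent activation across replicates above the confirmation screen cutoff of 4.91%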
# GPR119 ag: counter-screen for GPR151 activators: effect on human GPR119; activation, % at 11.2 µM; GPR119 PathHunter beta-arrestin cells, luminescence, 90 min; 0 = compound-well median, 100 = enzyme-acceptor control; shares compounds with GPR151 activ; 6,700 compounds, 0.3% hits;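 active = mean percent activation in the counterscreen above 29.09%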;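 note: counterscreen on off-target GPR119 to flag nonselective hits from the GPR151 activator screen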
# A number is an active result; - = inactive; . = no result shown. Shown are actives, neighbours in structure and some others; about 3.4% of the full set was active somewhere.
SMILES,MITF inh,FBW7 act,GPR151 activ,TEAD-YAP block,GPR151 conf act,GPR119 ag
Cc1ccc(S(=O)(=O)n2cc(-c3ccnc(N)c3)c3cc(Br)cnc32)cc1,.,.,7.6,.,-,-
COc1ccccc1C(=O)Nc1nnc(-c2ccc(Cl)cc2)o1,-,-,5.5,-,-,-
COc1ccc(Cn2c(O)c(/C=C3\C=CC=N3)c(=O)[nH]c2=O)cc1,-,-,-,-,.,.
Cc1ccc(C2=NS(=O)(=O)N(C)C(C(=O)Nc3ccc(OC(F)(F)F)cc3)=C2)cc1,-,-,-,-,.,.
CC(C)CN1C(=O)C(=O)N(CC(=O)NC2CCCc3ccccc32)C1=O (configuration not stated),-,-,-,-,.,.
CCOC(=O)CCC(=O)Nc1cccc(Cl)c1Cl,-,-,6.9,-,-,-
COc1ccccc1Nc1ncnc2c1c(-c1ccccc1)cn2-c1ccccc1,-,-,6.8,-,-,-
COc1cc(/C=N/NC(=O)c2cc(Br)ccc2OC(C)C)ccc1O,-,-,-,-,.,.
CCOC(=O)C1=C(C)NC2=C(C(=O)CCC2)C1c1ccc2c(c1)OCO2 (configuration not stated),-,-,-,-,.,.
C=CCn1c(=O)c2ccccc2n2c(SCCOCC)nnc12,-,-,-,-,.,.
O=C(Cc1csc(Nc2ccccn2)n1)N1CCCC1,-,-,-,-,.,.
COc1ccc(-c2ccc(C)c(NC(=O)c3c(OC)cccc3OC)c2)nn1,-,-,-,-,.,.
CN(Cc1nnc(-c2ccccc2)o1)Cc1cc(-c2ncccn2)ccc1O,-,-,11,-,-,-
O=C(Nc1cccc(-c2nc3ccccc3s2)c1)C12CC3CC(CC(C3)C1)C2,-,-,5.5,-,-,-
COc1ccc(Nc2cc(-c3ccccc3)ncn2)c(OC)c1,-,-,-,-,.,.
Cc1ccccc1-n1c2nc(=O)[nH]c(=O)c-2cc2c(Cl)cccc21,-,-,8.3,-,-,-
COc1ccc(OC)c2c1sc(=NC(=O)c1ccco1)n2C,-,-,5.3,-,-,-
O=c1oc2ccc(Cl)cc2cc1-c1nnc(-c2ccccc2Cl)o1,-,-,5.6,-,-,-
O=C(CN1CCN(S(=O)(=O)c2ccc3c(c2)OCCO3)CC1)c1cccs1,-,-,9.7,-,-,-
Cc1cccc(C(=O)O/N=C(\N)c2ccc([N+](=O)[O-])cc2)c1,-,-,5.6,-,-,-
COc1ccccc1OCc1nnc(SCCN2CCOCC2)o1,-,-,5.9,-,-,-
O=C(O)/C=C\C(=O)Nc1ccc([N+](=O)[O-])cc1,-,-,8.1,-,-,-
COCCN=C1NN=C(c2ccc(C)cc2)CS1,-,-,-,-,.,.
COc1ccc(/C=C/C(=O)N2c3ccc(OC)cc3C(C)=CC2(C)C)cc1,-,-,-,-,.,.
Cc1ccc(S(=O)(=O)N2CCN(C3CCCCC3)CC2)cc1,-,-,-,-,.,.
SMILES,MITF inh,FBW7 act,GPR151 activ,TEAD-YAP block,GPR151 conf act,GPR119 ag
COCCN1C(=O)CC[C@@]23C1=NC(C(=O)OC)=C(C(=O)OC)[C@@H]2N(C)c1ccccc13,-,-,6.9,.,-,-
O=C(/C=C/c1ccc(Cl)cc1)N1CCN(Cc2ccc3c(c2)OCO3)CC1,-,-,-,-,.,.
COCCn1c(C)cc(O)c(C(=O)Nc2ccc(Cl)c(Cl)c2)c1=O,-,-,-,-,.,.
CC(=O)N1CCC(N(C(=O)C2CCN(c3ccc(C(F)(F)F)cn3)CC2)C2CC2)CC1,-,-,5.5,-,-,-
O=C(O)/C=C/C(=O)Nc1ccc(S(=O)(=O)N2CCCCC2)cc1,-,-,-,-,.,.
COc1cc(/C=C/c2nnc3c4ccccc4ncn23)cc(OC)c1OC,-,-,8.4,-,-,-
COc1cc(N[C@H](C)c2ccccc2)ncn1,-,-,-,-,.,.
COc1ccc(OCC(=O)N/N=C/c2cc3c(cc2[N+](=O)[O-])OCO3)cc1,-,-,10.2,-,-,-
CCC(=O)NC(c1ccc(F)cc1)C(Cl)(Cl)Cl (configuration not stated),-,-,-,-,.,.
CCC1CN(CCNC(=O)Cn2ncc3ccccc32)Cc2cc(OC)ccc2O1 (configuration not stated),-,-,8.2,-,-,-
O=C(NC(=S)NNc1ccccc1)c1cc2ccccc2oc1=O,-,-,5.5,-,-,-
Cc1cc(C(=O)O/N=C(\N)c2ccc(Br)cc2)ccc1[N+](=O)[O-],-,-,6.4,-,-,-
CN1CCN(CCCCOc2ccccc2C=O)CC1,-,-,-,-,.,.
N#Cc1ccc(C(=O)Nc2nnc(-c3ccccn3)o2)cc1,-,-,-,-,.,.
CCCCNS(=O)(=O)c1ccc(NC(=O)/C=C/c2cccc([N+](=O)[O-])c2)cc1,-,-,-,-,.,.
CCn1c(SCC(=O)c2ccccc2)nc2c(c1=O)SC(C)C2 (configuration not stated),-,-,5.3,-,-,-
CN(C)c1ccc(C(=O)Nc2cc(C(N)=O)c(Cl)cc2Cl)cc1,-,-,-,-,.,.
O=C1NC2=C(C(=O)OC2)C(c2ccc(F)c(F)c2)N1 (configuration not stated),-,-,-,-,.,.
Cc1cc(C(=O)Nc2cc(Cl)ccc2O)on1,-,-,10,-,-,-
O=C(Nc1ccc2c(c1)OCO2)c1cccc(Nc2ccc3ncccc3c2)n1,-,-,6.3,-,-,-
COC(=O)C1=C(C)N(CC(C)C)C(=O)/C1=C\c1ccccc1OC,-,-,-,-,.,.
O=C(CSc1nnnn1-c1ccccc1)Nc1ccc(O)cc1,-,-,-,-,.,.
COc1ccc(CC(=O)NC2CCCCC2)cc1,-,-,-,-,.,.
O=C(CN1CCC(c2ccncc2)CC1)Nc1ccc(N2CCCCC2)cc1,-,-,-,-,.,.
COCCN(CCOC)S(=O)(=O)c1ccc(C(=O)Nc2nc3c(OC)cc([N+](=O)[O-])cc3s2)cc1,-,-,-,-,.,.
CC(=O)c1ccc(NC(=O)c2ccc(S(=O)(=O)N3CCCC3)cc2)cc1,-,-,5.0,-,-,-
CCOC(=O)CNC(=O)c1cc(-c2cccc(OC)c2)nc2ccccc12,-,-,-,-,.,.
O=C(CCNS(=O)(=O)c1ccc2[nH]c(=O)ccc2c1)NCc1ccccc1,-,-,8.2,-,-,-
CS(=O)(=O)N(CC(=O)N1CCOCC1)c1ccc(Oc2ccccc2)cc1,-,-,-,-,.,.
